From PubChem BioAssay (NCI)
This is part of a sample that, as a whole, favours compounds with a hit. Of some 83,000 tested, about 20% had one in any assay.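 Growth was measured after 48 h exposure to one concentration of compound in 96-well plates. Values under 10 count as active.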 Unmarked numbers belong to inactive results. The source made the active and inactive calls.

Assays:
Assay in all cases: NCI-60 one-dose screen, 48 h (100 = growth as untreated, 0 = no growth, -100 = all killed)
Details in all cases: 10 µM unless noted
[1] = system: SK-MEL-2 melanoma
[2] = system: EKVX NSCLC
[3] = system: SN12C renal
[4] = system: UO-31 renal
[5] = system: TK-10 renal
[6] = system: ACHN renal
[7] = system: CAKI-1 renal
[8] = system: A498 renal
[9] = system: CCRF-CEM leukemia
[10] = system: MOLT-4 leukemia

| Compound | growth [1] | growth [2] | growth [3] | growth [4] | growth [5] | growth [6] | growth [7] | growth [8] | growth [9] | growth [10] |
| --- | --- | --- | --- | --- | --- | --- | --- | --- | --- | --- |
| CC1=C(C(=O)Nc2nc(-c3ccc(Cl)cc3)cs2)[C@H](c2ccc(O)cc2)NC(=O)N1 | 106% | 94.1% | 107% | 78.3% | 103% | 105% | 91% | 99.4% | 116% | 94.2% |
| Cc1ccc(Cl)cc1NC(=O)c1sc2nc3c(cc2c1N)C(=O)CCC3 | 64.5% | 75.3% | 80.6% | 83.4% | 96.6% | 55.9% | 41.4% | 51.2% | 49.2% | 84.9% |
| C=C1C(=O)O[C@H]2[C@H]1CC/C(COC(=O)/C=C\C(=O)NCc1ccc(Cn3c(=O)sn(CCCCC)c3=O)cc1)=C\CC[C@@]1(C)O[C@@H]21 | 87.6% | 98% | 71% | 60.7% | 57.4% | 46.9% | 66.6% | 100% | 4.56% (active) | 18% |
| C=CCC(CCCC)(C(=O)OCC)C(=O)OCC | 100% | 114% | 110% | 85.3% | 104% | 102% | 96.7% | 111% | 93.2% | 108% |
| CCc1ccc(CCC(=O)Nc2ncc(Cc3ccccc3)s2)o1 | 44.4% | 36.1% | 42.3% | 40.3% | 63.1% | 44.4% | 33.3% | 22.9% | 19% | 22.2% |
| CCNC(=O)Oc1ccc(/C(=C(/CC)Cc2ccccc2)c2ccc(OCCN3CCCC3)cc2)cc1 | 108% | 88.3% | 92.7% | 83.5% | 91.2% | 95.1% | 96.8% | 89.3% | 87.2% | 75.9% |
| CN1CCN(CC(=O)Nc2ccc3ncnc(Nc4ccc(Oc5cccc(C(F)(F)F)c5)c(Cl)c4)c3c2)CC1 | -15.5% (active) | 31.1% | 51.3% | 21.7% | 41.6% | -63.2% (active) | -18.7% (active) | 36.3% | 6.92% (active) | -7.18% (active) |
| Fc1ccc(Cn2cc(CSc3nc4ccccc4o3)nn2)cc1 | 99.1% | 108% | 96.5% | 83.6% | 95.7% | 102% | 91.3% | 98% | 100% | 92.7% |
| CCOC(=O)c1c(C)nc2ccccc2c1/C=C/c1cccs1 | 63.6% | 67.6% | 78.4% | 63.6% | 90.2% | 76.5% | 63% | 84.5% | 76.4% | 49.4% |
| COC(=O)c1ccc(NC(=O)Nc2ccc(C(=O)OC)cc2)cc1 | 88% | 118% | 78.9% | 96.9% | 101% | 104% | 124% | 81.3% | 90.8% | 79.9% |
| Cc1ccc(C(=O)c2ccc(CC(=O)N=Nc3c(O)[nH]c4ccc(Br)cc34)n2C)cc1 | 91.3% | 74.3% | 85.2% | 64.7% | 131% | 88.9% | 79.7% | 89.3% | 95.4% | 86% |
| Cc1[nH]c(C2CC(c3ccc(C(F)(F)F)c(F)c3)=NN2c2ccccc2)c(C)c1C(=O)NCC(F)(F)F (stereo not given) | 104% | 69.3% | 90.7% | 58.8% | 151% | 95.8% | 59% | 48.2% | 79.4% | 58.3% |
| C#CCO[C@H]1CC(CC#C)(CC#C)C(=O)[C@@H]2[C@H]1[C@H]1C[C@@H]3[C@@]4(C)CCC[C@@](C)(C(=O)OC)[C@@H]4CC[C@@]23C=C1C(C)C | 97.9% | 94.7% | 94.1% | -34.5% (active) | 99.2% | 72.7% | 41% | 85.7% | -41.5% (active) | 76.7% |
